Assay results as given in the supplement of paper PMC3334620.
In all, about 33,000 sequences were measured (“E-score (-0.5 to 0.5)”: median about -0.013, highest 2% from about 0.3 on). The entries come from a sample that favours the highest values as a whole.

Each sequence was assayed against T1, Msn1 (UniProt P22148) (assay: PBM E-score (8-mer binding enrichment) (E-score (-0.5 to 0.5)); higher = stronger / more preferred TF binding). Details: protein concentration: 200 nM; construct: GST-full length.
T1 sequence: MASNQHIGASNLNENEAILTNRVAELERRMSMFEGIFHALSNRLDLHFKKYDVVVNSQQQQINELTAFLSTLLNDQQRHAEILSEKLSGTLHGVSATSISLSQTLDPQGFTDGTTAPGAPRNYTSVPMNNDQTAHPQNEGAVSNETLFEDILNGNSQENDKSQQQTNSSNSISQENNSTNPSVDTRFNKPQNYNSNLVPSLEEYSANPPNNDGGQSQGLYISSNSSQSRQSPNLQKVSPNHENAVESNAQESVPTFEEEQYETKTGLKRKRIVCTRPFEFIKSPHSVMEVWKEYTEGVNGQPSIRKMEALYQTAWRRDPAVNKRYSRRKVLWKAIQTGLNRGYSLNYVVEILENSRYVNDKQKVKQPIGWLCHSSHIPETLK
Description: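 Universal 'all 10-mer' protein binding microarrays (Agilent AMADID 015681) probed with GST-tagged S. cerevisiae TFs (full-length or DBD) made by in vitro transcription/translation (PURExpress), about 100-200 nM. Bound TF was detected with fluorescent anti-GST. Each ungapped 8-mer (which stands for itself and its reverse complement) is scored by the PBM enrichment score (E-score), a modified Wilcoxon-Mann-Whitney statistic from -0.5 to +0.5, computed with the Universal PBM Analysis Suite. Scale: above 0.35 generally sequence-specific binding.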

| Sequence | PBM E-score |
| --- | --- |
| AGTGGTCG | -0.0675 |
| TAGGGACA | 0.484 |
| ATGTCAGG | 0.158 |
| CAAGATCC | 0.0979 |
| ATAGACGA | 0.0929 |
| AGAGGTAG | -0.163 |
| ATATCCTG | 0.0176 |
| CCGTGAAC | 0.0411 |
| CCGAAAAC | 0.0665 |
| ACGGTCGG | -0.0232 |
| CTGAGAGA | -0.0585 |
| ACCTAACG | -0.203 |
| AACATAGA | -0.021 |
| CTAGACAC | 0.0417 |
| GCAGGGAC | 0.163 |
| GCGGTCCC | -0.188 |
| ACATATTG | 0.321 |
| ATCCCGTC | -0.0856 |
| CTTGTGTA | 0.114 |
| AACTTGAG | -0.212 |
| CGCAGACC | -0.123 |
| GATATGTA | 0.12 |
| AACTTTGA | 0.12 |
| AGCACATC | -0.0251 |
| AGTTTGTA | 0.182 |

| Sequence | PBM E-score |
| --- | --- |
| TGGGACCA | -0.117 |
| AATGTTTC | 0.105 |
| ATTCGAAA | 0.0661 |
| GAGTAATC | -0.128 |
| ATGGAAAT | 0.0754 |
| AGGGTTTG | -0.0242 |
| CAAATGTA | 0.276 |
| GGATTTCA | 0.0863 |
| ATCCGAAC | -0.00081 |
| AATGGAGC | -0.132 |
| CATTTGCC | -0.00883 |
| ATAGCACA | -0.0389 |
| ACGTGAAA | 0.119 |
| ACAATGTG | 0.0288 |
| TTGAGCAA | -0.0524 |
| CTTCGGTA | -0.0133 |
| GCCTACAA | -0.0308 |
| AAATATAC | 0.0952 |
| AAGTCCAG | 0.244 |
| ACATGCGT | 0.0734 |
| AAACATAT | 0.258 |
| AACATATA | 0.0881 |
| TAATGGAA | 0.151 |
| TCCGAGAA | 0.346 |
| GCACCTTA | 0.00327 |

| Sequence | PBM E-score |
| --- | --- |
| AGCATGTC | 0.318 |
| ACAGGGAC | 0.324 |
| CTGTACAA | 0.161 |
| CGAATAAA | 0.309 |
| CGTAAGGA | -0.0491 |
| ACTGAAGA | 0.147 |
| GTTGACAA | 0.269 |
| AAGGACTG | -0.0408 |
| CAATTGTC | 0.445 |
| AGTGTCTA | 0.188 |
| GCGTGTCA | 0.136 |
| AATCGATG | 0.144 |
| CATTTGCA | 0.0736 |
| AACACGCC | -0.12 |
| AACATGGA | 0.159 |
| TAGACAAA | 0.446 |
| AGCCAGAC | -0.072 |
| AACGGATA | 0.18 |
| GGAGGGCC | -0.273 |
| CAGTGTCC | 0.348 |
| AAGCCTCT | -0.17 |
| GCGCTATA | -0.036 |
| GGTGCTAC | -0.204 |
| CGACATAG | 0.15 |
| TAGTACAA | 0.321 |

| Sequence | PBM E-score |
| --- | --- |
| AAAATGCT | 0.0679 |
| CGGCAGCC | -0.118 |
| TTGACAAA | 0.266 |
| ATTGTGTG | -0.0187 |
| AGATGTTC | 0.0457 |
| CCAATGAC | -0.00959 |
| TATAGATA | 0.0139 |
| ACCCGAAG | -0.0262 |
| AACAGCGT | 0.0185 |
| CATTGCAC | 0.0641 |
| ATCGTCTA | 0.0246 |
| CCCTCTAC | -0.204 |
| AATGTCTC | 0.463 |
| AGGTACAA | 0.394 |
| ATCCATTA | 0.0133 |
| ACGAGCTC | -0.0205 |
| GACACGCC | 0.324 |
| ACATATGG | 0.262 |
| CCAAAGTA | -0.0844 |
| ATGGGCAA | 0.0683 |
| GGTACAAA | 0.456 |
| ACAGCGTG | 0.0507 |
| AAAAGTCT | 0.269 |
| ATGACAGC | 0.149 |
| AAAATTAA | 0.187 |

| Sequence | PBM E-score |
| --- | --- |
| AATAACTC | 0.00363 |
| CCTTAATC | -0.105 |
| GCGTCTGA | -0.101 |
| ACAGACAC | 0.288 |
| ATGTACCA | 0.316 |
| ACTAATCA | 0.152 |
| CGATTGAC | 0.151 |
| CTTGTCTA | 0.324 |
| AGTACATG | 0.266 |
| GGTGGATA | 0.0155 |
| ATGAGACA | 0.358 |
| GTGCGGGA | -0.0606 |
| AACAAAAG | 0.101 |
| TCCTTCGA | 0.11 |
| ACCCTGAG | -0.0157 |
| CTTCCACC | -0.298 |
| AAACCGCT | -0.0604 |
| ACAATACA | 0.0447 |
| AGTGGGAC | 0.118 |
| GTCCGAAA | 0.312 |
| CCATATTA | 0.21 |
| AGACATAA | 0.373 |
| CGACATAC | 0.281 |
| AAGCGCTT | 0.312 |
| TGTCGCAA | 0.324 |

| Sequence | PBM E-score |
| --- | --- |
| GTCGGATA | 0.0474 |
| AGAGCCGC | -0.0659 |
| AAAGTCCG | 0.342 |
| CAGAGAAG | -0.18 |
| AAAGGCCG | -0.00669 |
| AGCCCTGC | -0.252 |
| GTTACAAA | 0.158 |
| GGTACATA | 0.341 |
| ACAAATCA | 0.266 |
| ACATAAAA | 0.178 |
| ATAAATTA | 0.343 |
| CGTGCTGC | -0.144 |
| CGAGCACG | -0.175 |
| AAGCTGCG | 0.00828 |
| GGAACCCC | -0.334 |
| AAGGACCC | -0.0634 |
| GAGACGAA | -0.0182 |
| TAGGCCTA | -0.0564 |
| CTAGTACA | 0.308 |
| CCTGTCTA | 0.143 |
| TAGACGAA | 0.0138 |
| GACATCCC | 0.374 |
| AGACATAT | 0.47 |
| TCATGACA | 0.388 |
| ACGGGCAG | -0.0886 |

| Sequence | PBM E-score |
| --- | --- |
| AAGGACAC | 0.449 |
| ATACAAAG | 0.254 |
| GAGCTCGC | -0.0509 |
| CTCAGGAC | 0.243 |
| ATTAAAAG | 0.156 |
| ATGCAGAG | -0.253 |
| AACATCCC | 0.0693 |
| TATAAAAA | 0.318 |
| TCCCCAGA | -0.107 |
| CATTGTGC | 0.0753 |
| GGATGTTA | -0.0664 |
| GCAGGACC | -0.0863 |
| GAAAAGTC | 0.326 |
| TAACAACA | 0.0839 |
| CACAGACG | -0.0835 |
| GATGGGGA | -0.143 |
| GACGTTAC | 0.0854 |
| CTGTCTAA | 0.111 |
| AGGACATC | 0.477 |
| ATCACCAA | -0.0626 |
| CTGTCTAC | -0.0627 |
| GCGCTAGC | -0.0831 |
| CTCCAGTA | 0.057 |
| ATGAAGTC | -0.0197 |
| CCTCTCAG | -0.339 |

| Sequence | PBM E-score |
| --- | --- |
| AAGACAAG | 0.343 |
| CGTACAAC | 0.093 |
| AAAAATGA | 0.143 |
| AAGGACAT | 0.49 |
| CCACGTGG | -0.276 |
| AGGTCTAG | -0.134 |
| ACATTCTG | 0.162 |
| AAGTACAA | 0.306 |
| CCATGTAC | 0.216 |
| ACCACAGA | 0.0742 |
| CTGTCTGA | 0.0827 |
| AGGTCACC | -0.0357 |
| AACATAAA | 0.0678 |
| GAAATGCC | 0.00283 |
| ATTTGGAG | -0.0358 |
| ATTGTGTC | 0.314 |
| CTCTACGA | 0.0394 |
| GCCTTCCA | -0.367 |
| CAGCGTTA | -0.131 |
| CCTAGCCA | -0.0603 |
| CGTGTCTA | 0.166 |
| AGCGGACG | 0.0534 |
| AGGGTCGC | -0.229 |
| TGATGACA | 0.299 |
| CGTCTTAA | 0.0585 |

| Sequence | PBM E-score |
| --- | --- |
| CTCGACAG | -0.14 |
| AAGACATC | 0.281 |
| CTGACAAA | 0.37 |
| TAGACATA | 0.41 |
| AAACATGT | 0.17 |
| GACATGTC | 0.455 |
| AATGACAG | 0.151 |
| ACAGGGAT | -0.147 |
| CCAATGTA | 0.0173 |
| AGATGTCA | 0.309 |
| TAGAGACA | 0.377 |
| TACGGGGA | -0.11 |
| GCAGACAC | 0.203 |
| AGCTCACA | -0.111 |
| GAGTCCTA | 0.0172 |
| GGACTTTA | 0.328 |
| GCAAATGC | -0.113 |
| GCGGCTCC | -0.285 |
| ATTGTCCG | 0.468 |
| ACTTACTG | -0.113 |
| TACGGAGA | -0.0508 |
| CCCGGACA | 0.425 |
| CGAGTGCG | 0.0204 |
